# Measured values published in the supplement of paper PMC9262897, “Low-cost anti-mycobacterial drug discovery using engineered E. coli” (Nature Communications, 2022).
# Where a name gives a salt, the structure may show the parent alone. ± gives the standard deviation of the averaged measurements.
# System: E. coli TESEC Mtb Alr
# Experiment: growth (OD600 after 10 h); higher = more growth (less inhibition)
# Conditions: arabinose 1000000 nM; compound 0.1 mM; raw OD600 reference: median of DMSO wells 0.193, cell-free background 0.041
# Experimental: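 TESEC Mtb Alr E. coli, or the Alr+ wild-type control, in 384-well plates with Prestwick library compounds at 0.1 mM and 1% DMSO, across arabinose induction levels of 1E3 to 1E7 nM. Growth is read as OD600 after 10 h at 37 °C in triplicate biological replicates.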
row,SMILES,growth
1,Cc1cc(C(C#N)c2ccc(Cl)cc2)c(Cl)cc1NC(=O)c1cc(I)cc(I)c1O (stereo unspecified) [Closantel],0.0411 ± 0.00058
2,C[C@]12CC[C@H](O)C[C@H]1CC[C@@H]1[C@@H]2C[C@@H](O)[C@]2(C)[C@@H](C3=CC(=O)OC3)CC[C@]12O [Digoxigenin],0.17 ± 0.0032
3,COc1cc2c(c(OC)c1OC)-c1ccc(OC)c(=O)cc1[C@@H](NC(C)=O)CC2 [Colchicine],0.185 ± 0.0039
4,C=C1C[C@@H]2[C@H](CC[C@]3(C)C(=O)CC[C@@H]23)[C@@]2(C)C=CC(=O)C=C12 [Exemestane],0.0722 ± 0.0026
5,C=C1CC[C@@]2(O)[C@H]3Cc4ccc(O)c5c4[C@@]2(CCN3CC2CC2)[C@H]1O5 [Nalmefene hydrochloride],0.19 ± 0.005
6,C[N+](C)(C)CCCCCCCCCC[N+](C)(C)C [Decamethonium bromide],0.208 ± 0.003
7,CCn1cc(C(=O)O)c(=O)c2cc3c(cc21)OCO3 [Oxolinic acid],0.0934 ± 0.0036
8,O=P1(N(CCCl)CCCl)NCCCO1 (stereo unspecified) [Cyclophosphamide],0.204 ± 0.022
9,CC(CCc1ccccc1)NC(C)C(O)c1ccc(O)cc1 (stereo unspecified) [Nylidrin],0.16 ± 0.0093
10,NCCCNCCSP(=O)(O)O [Amifostine],0.196 ± 0.013
11,"CCC1(c2ccc(N)cc2)CCC(=O)NC1=O (stereo unspecified) [Glutethimide, para-amino]",0.178 ± 0.0065
12,CCN(CC)C(C)C(=O)c1ccccc1 (stereo unspecified) [Amfepramone hydrochloride],0.187 ± 0.0038
13,C=C(C)[C@@H]1[C@H]2OC(=O)[C@@H]1[C@]1(O)C[C@H]3O[C@]34C(=O)O[C@H]2[C@]14C [Picrotoxinin],0.186 ± 0.0029
14,CC1C=CC=CCCC=CC=CC=CC=CC(OC2OC(C)C(O)C(N)C2O)CC2OC(O)(CC(O)C(O)CCC(O)CC(O)CC(O)CC(=O)OC(C)C(C)C1O)CC(O)C2C(=O)O (stereo unspecified) [Nystatine],0.1538 ± 0.0011
15,CC(C)CC(N(C)C)C1(c2ccc(Cl)cc2)CCC1 (stereo unspecified) [Sibutramine HCl],0.131 ± 0.0058
16,CCC1(CC)C(=O)C=CNC1=O [Pyrithyldione],0.2322 ± 0.0018
17,CCN(C)C(=O)Oc1cccc([C@H](C)N(C)C)c1 [Rivastigmine],0.19 ± 0.021

# Same assay, conditions: arabinose 10000000 nM; compound 0.1 mM; raw OD600 reference: median of DMSO wells 0.146, cell-free background 0.041
row,SMILES,growth
1,CC(N)C(O)c1ccccc1 (stereo unspecified) [Phenylpropanolamine hydrochloride],0.148 ± 0.0054
2,CC[C@@]1([C@@H]2O[C@@H]([C@H]3O[C@@](O)(CO)[C@H](C)C[C@@H]3C)C[C@@H]2C)CC[C@H]([C@]2(C)CC[C@]3(C[C@H](O)[C@@H](C)[C@@H]([C@@H](C)[C@@H](OC)[C@H](C)C(=O)O)O3)O2)O1 [Monensin sodium salt],0.138 ± 0.0041
3,CC(C)[N+](C)(CCC(C(N)=O)(c1ccccc1)c1ccccc1)C(C)C [Isopropamide iodide],0.142 ± 0.0052
4,CN1C[C@H](C(=O)N[C@]2(C)O[C@@]3(O)[C@@H]4CCCN4C(=O)[C@H](Cc4ccccc4)N3C2=O)C[C@@H]2c3cccc4[nH]cc(c34)C[C@H]21 [Dihydroergotamine tartrate],0.082 ± 0.0022
5,CN1[C@@H]2C[C@@H](OC(=O)[C@H](CO)c3ccccc3)C[C@H]1[C@@H]1O[C@@H]12 [Scopolamine hydrochloride],0.157 ± 0.0084
6,CN1[C@@H]2CC[C@H]1C[C@@H](OC(=O)[C@H](CO)c1ccccc1)C2 [Hyoscyamine (L)],0.158 ± 0.011
7,CN(C)C(=O)Oc1ccc[n+](C)c1 [Pyridostigmine iodide],0.138 ± 0.0049
8,CC[N+]1(C)CCCC(OC(=O)C(O)(c2ccccc2)c2ccccc2)C1 (stereo unspecified) [Pipenzolate bromide],0.133 ± 0.0034
9,CC(Cc1ccccc1)NCCC(c1ccccc1)c1ccccc1 (stereo unspecified) [Prenylamine lactate],0.0397 ± 0.00052
10,C#C[C@]1(O)CC[C@H]2[C@@H]3CCC4=CC(=O)CC[C@]4(C)[C@H]3CC[C@@]21C [Ethisterone],0.1381 ± 0.001
11,CCNCC(O)c1cccc(O)c1 (stereo unspecified) [Etilefrine hydrochloride],0.134 ± 0.0026
12,COc1cccc(C2(O)CCCCC2CN(C)C)c1 (stereo unspecified) [Tramadol hydrochloride],0.1352 ± 0.00092
13,C=CCN1CC[C@]23c4c5ccc(O)c4O[C@H]2C(=O)CC[C@@]3(O)[C@H]1C5 [Naloxone hydrochloride],0.137 ± 0.0051
14,O=c1[nH]c2ccccc2n1C1CCN(CCCC(c2ccc(F)cc2)c2ccc(F)cc2)CC1 [Pimozide],0.142 ± 0.004
15,CC[C@@H](CO)NC(=O)[C@@H]1C=C2c3cccc4[nH]cc(c34)C[C@H]2N(C)C1 [Methylergometrine maleate],0.178 ± 0.0023
16,C[C@]12Cc3c[nH]nc3C[C@@H]1CC[C@@H]1[C@@H]2CC[C@@]2(C)[C@H]1CC[C@]2(C)O [Stanozolol],0.139 ± 0.0021
17,"CN1CCC2(C)c3cc(O)ccc3N(C)C12 (single isomer, unassigned; (-)) [(-)-Eseroline fumarate salt]",0.19 ± 0.0049
18,C[C@@H]1O[C@@H](O[C@@H]2C=C3CC[C@@H]4[C@H](CC[C@]5(C)[C@@H](c6ccc(=O)oc6)CC[C@]45O)[C@@]3(C)CC2)[C@H](O)[C@H](O)[C@H]1O [Proscillaridin A],0.134 ± 0.0043
19,COc1ccc(CN2CCNCC2)c(OC)c1OC [Trimetazidine dihydrochloride],0.162 ± 0.0046
20,C[N+]1(C)CCOC(O)(c2ccc(-c3ccc(C4(O)C[N+](C)(C)CCO4)cc3)cc2)C1 (stereo unspecified) [Hemicholinium bromide],0.195 ± 0.0053

row,SMILES,growth
1,OC(c1ccccc1)(c1ccccc1)C1CCNCC1 [Azacyclonol],0.136 ± 0.0054
2,CCN(C(C)=O)c1cccc(-c2ccnc3c(C#N)cnn23)c1 [Zaleplon],0.132 ± 0.0056
3,Cc1cc(C(C#N)c2ccc(Cl)cc2)c(Cl)cc1NC(=O)c1cc(I)cc(I)c1O (stereo unspecified) [Closantel],0.0539 ± 0.00083
4,C[C@]12CC[C@H](O)C[C@H]1CC[C@@H]1[C@@H]2C[C@@H](O)[C@]2(C)[C@@H](C3=CC(=O)OC3)CC[C@]12O [Digoxigenin],0.14 ± 0.0016
5,COc1cc2c(c(OC)c1OC)-c1ccc(OC)c(=O)cc1[C@@H](NC(C)=O)CC2 [Colchicine],0.144 ± 0.0049
6,C=C1C[C@@H]2[C@H](CC[C@]3(C)C(=O)CC[C@@H]23)[C@@]2(C)C=CC(=O)C=C12 [Exemestane],0.0997 ± 0.0036
7,C=C1CC[C@@]2(O)[C@H]3Cc4ccc(O)c5c4[C@@]2(CCN3CC2CC2)[C@H]1O5 [Nalmefene hydrochloride],0.1356 ± 0.0009
8,C[N+](C)(C)CCCCCCCCCC[N+](C)(C)C [Decamethonium bromide],0.13 ± 0.0017
9,CCn1cc(C(=O)O)c(=O)c2cc3c(cc21)OCO3 [Oxolinic acid],0.123 ± 0.0027
10,O=P1(N(CCCl)CCCl)NCCCO1 (stereo unspecified) [Cyclophosphamide],0.137 ± 0.0039
11,CC(CCc1ccccc1)NC(C)C(O)c1ccc(O)cc1 (stereo unspecified) [Nylidrin],0.144 ± 0.002
12,NCCCNCCSP(=O)(O)O [Amifostine],0.145 ± 0.0044
13,"CCC1(c2ccc(N)cc2)CCC(=O)NC1=O (stereo unspecified) [Glutethimide, para-amino]",0.146 ± 0.0091
14,CCN(CC)C(C)C(=O)c1ccccc1 (stereo unspecified) [Amfepramone hydrochloride],0.141 ± 0.0089
15,C=C(C)[C@@H]1[C@H]2OC(=O)[C@@H]1[C@]1(O)C[C@H]3O[C@]34C(=O)O[C@H]2[C@]14C [Picrotoxinin],0.138 ± 0.0029
16,CC1C=CC=CCCC=CC=CC=CC=CC(OC2OC(C)C(O)C(N)C2O)CC2OC(O)(CC(O)C(O)CCC(O)CC(O)CC(O)CC(=O)OC(C)C(C)C1O)CC(O)C2C(=O)O (stereo unspecified) [Nystatine],0.188 ± 0.0066
17,CC(C)CC(N(C)C)C1(c2ccc(Cl)cc2)CCC1 (stereo unspecified) [Sibutramine HCl],0.137 ± 0.0051
18,CCC1(CC)C(=O)C=CNC1=O [Pyrithyldione],0.152 ± 0.0058
19,CCN(C)C(=O)Oc1cccc([C@H](C)N(C)C)c1 [Rivastigmine],0.156 ± 0.0029
